Bioassay records: PubChem BioAssay, Broad Institute
miR-122 sensor: miR-122 inhibition in Huh7 cells | AID 602342 | activation (reporter increase), % at 12.5 µM | 340,000 tested, 0.3% active | Huh7 miR-122 Renilla luciferase sensor, 48 h; neutral wells = 0, positive control = 100;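 active = mean replicate activation score at least 90 and every replicate individually at or above 90; inconclusive = only one of the two criteria met; inactive = neither criterion met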;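 also: higher luciferase means less miR-122 activity so hits act as miR-122 inhibitors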
Dyrk1A ADPGlo: blocks rat Dyrk1A kinase activity | ADP-Glo luminescence, NFATc1 peptide | inhibition, % at 12.5 µM | 310,000 tested, 0.43% active | AID 504441
MITF TRPM1 HTS: activators of MITF-driven TRPM1 promoter activity in SK-MEL-5 cells. SK-MEL-5 TRPM1-promoter luciferase, 24 h; % of positive control, neutral wells = 0. activation, % at 12.5 µM. 300,000 tested, 0.75% active. AID 588334;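 active = mean activation of at least 80% with every replicate also reaching 80%; inconclusive = mean reaches 80% but some replicate falls short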
NSD2 HMT inh: NSD2 (human) methyltransferase inhibition; inhibition, % at 12.5 µM; 310,000 tested, 0.54% active; O96028; NSD2 peptide methylation, AlphaScreen, 120 min
Target sequence (O96028 whole entry, looked up): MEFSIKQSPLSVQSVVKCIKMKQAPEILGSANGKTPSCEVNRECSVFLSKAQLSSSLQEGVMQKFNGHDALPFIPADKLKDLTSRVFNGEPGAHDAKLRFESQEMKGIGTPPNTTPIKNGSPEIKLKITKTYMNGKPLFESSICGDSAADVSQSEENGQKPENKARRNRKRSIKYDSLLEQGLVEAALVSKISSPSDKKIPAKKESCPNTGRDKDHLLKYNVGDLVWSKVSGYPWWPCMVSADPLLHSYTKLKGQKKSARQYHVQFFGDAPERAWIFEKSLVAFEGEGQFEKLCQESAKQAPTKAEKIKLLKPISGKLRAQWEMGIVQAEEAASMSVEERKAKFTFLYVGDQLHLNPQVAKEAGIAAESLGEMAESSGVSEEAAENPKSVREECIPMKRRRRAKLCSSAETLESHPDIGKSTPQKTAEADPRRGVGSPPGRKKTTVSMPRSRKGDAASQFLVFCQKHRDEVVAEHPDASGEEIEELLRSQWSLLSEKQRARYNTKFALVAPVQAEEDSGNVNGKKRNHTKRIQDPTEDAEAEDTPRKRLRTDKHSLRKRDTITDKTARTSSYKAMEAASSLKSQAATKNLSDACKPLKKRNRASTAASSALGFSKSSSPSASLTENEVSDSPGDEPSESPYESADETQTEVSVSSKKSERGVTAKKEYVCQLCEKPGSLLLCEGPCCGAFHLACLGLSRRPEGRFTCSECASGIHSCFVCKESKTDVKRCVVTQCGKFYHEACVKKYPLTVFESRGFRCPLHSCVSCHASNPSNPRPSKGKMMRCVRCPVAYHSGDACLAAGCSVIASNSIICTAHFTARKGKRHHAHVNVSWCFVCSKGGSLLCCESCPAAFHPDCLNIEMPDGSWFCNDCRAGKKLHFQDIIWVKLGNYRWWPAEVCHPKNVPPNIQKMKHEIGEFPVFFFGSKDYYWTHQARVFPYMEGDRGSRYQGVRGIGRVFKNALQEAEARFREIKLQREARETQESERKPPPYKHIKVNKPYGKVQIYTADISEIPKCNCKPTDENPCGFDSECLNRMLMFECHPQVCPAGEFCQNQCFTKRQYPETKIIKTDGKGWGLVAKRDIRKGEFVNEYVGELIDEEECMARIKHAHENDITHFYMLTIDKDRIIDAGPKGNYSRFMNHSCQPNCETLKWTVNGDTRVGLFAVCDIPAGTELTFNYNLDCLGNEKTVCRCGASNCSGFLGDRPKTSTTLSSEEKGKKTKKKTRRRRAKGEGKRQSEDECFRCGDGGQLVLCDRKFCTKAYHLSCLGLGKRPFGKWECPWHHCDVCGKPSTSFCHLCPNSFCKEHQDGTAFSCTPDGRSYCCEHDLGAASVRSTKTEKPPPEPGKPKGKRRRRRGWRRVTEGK
Wnt bcat act: Wnt/beta-catenin pathway activation; Wnt/beta-catenin reporter cell assay, activator, plate reader; activation, % at 9.35 µM; 300,000 tested, 1.2% active; in the data active = activation above about 30%, passing the limit was not always enough; inconclusive = no clear call, values can overlap the other calls
INS-1E GSIS act: GLuc luminescence reporter in INS-1E cells, primary screen for activators of glucose-dependent secretion of insulin; INS-1E GLuc reporter insulin secretion, 2-3 h; activation, % at 16.6 µM; 370,000 tested, 0.61% active;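 active = lowest replicate activation of at least 40%, so every replicate reaches that level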
Numbers stand for hits; – = inactive; ? = inconclusive; · = no result shown; [ ] = remark or other dose. An excerpt weighted towards active compounds, which were near 2.4% of everything screened. Rule as the data show it, unless noted: active = inhibition above about 50%; inactive = the rest.

SMILES | miR-122 sensor | Dyrk1A ADPGlo | MITF TRPM1 HTS | NSD2 HMT inh | Wnt bcat act | INS-1E GSIS act
CC1CCC(=C(C#N)c2nc(-c3cc4ccccc4oc3=O)cs2)CC1 (stereo not drawn) | – | – | 87.6 | – | · | ·
CCOC(=O)N1CCN(C(=O)c2ccc3oc(CCCc4ccccc4)nc3c2)CC1 | – | – | – | – | 34 | –
c1ccc2nc3c(nc2c1)c1ccccc1n3CCN1CCOCC1 | – | – | – | – | · | 71.6
COc1ccccc1NS(=O)(=O)c1cc(NC(=S)NCC2CCCO2)ccc1C (stereo not drawn) | 99.2 | – | – | – | – | –
COc1cccc(-c2ccc3c(c2)[C@H]2[C@H](CCN2S(=O)(=O)c2ccccc2C)[C@@H](CO)N3)c1 | 96.7[16.7 µM] | · | · | · | · | –
CN(C)C(=O)c1ccc(-c2ccccc2[C@H]2[C@@H](CO)N(C(=O)C3CCCC3)[C@H]2C#N)cc1 | · | · | · | · | · | –
O=C(O)CCC(=O)/C=C/c1ccccc1 | – | – | – | – | – | –
CC(C)(C)NC(=O)C(c1cc2ccccc2o1)n1c(-c2ccc(-c3ccccc3)cc2)nc2ccccc21 (stereo not drawn) | · | · | · | · | 51 | –
CCC(=O)N[C@H]1C=C[C@@H](CC(=O)NCc2ccccc2F)O[C@@H]1CO | – | · | · | · | · | –
COCCNC(=S)N/N=C1\CC(C)CC(C)(C)C1 (stereo not drawn) | – | · | – | – | 34 | –
O=C(C[C@H]1CC[C@@H]2[C@H](COC[C@@H](O)CN2S(=O)(=O)c2cccc(F)c2)O1)Nc1ccc(-c2ccccc2)cc1 | – | · | · | · | · | –
C[C@H]1C(=O)N(C)CCN1Cc1cn(C)nc1-c1ccc(Oc2ccccc2)cc1 | – | – | – | · | – | –
CCc1ccc(NC(=O)c2noc3c2CCc2ccccc2-3)cc1 | – | – | · | – | 33 | ·
COc1cc2nn(-c3ccccc3N)nc2cc1OC | · | · | · | – | 42.4 | ·
C[C@@H]1CN([C@@H](C)CO)C(=O)c2cc(-c3ccc(F)cc3)cnc2O[C@@H]1CN(C)C(=O)CN(C)C | – | · | · | · | · | –
CCOc1ccc2ccc(OCC)c(/C=N/n3cnnc3)c2c1 | · | – | – | – | – | 40
O=C(/C=C/c1ccc2c(c1)OCO2)c1ccc[nH]1 | · | – | – | – | 42 | –
COc1ccc(-c2cc(-c3ccccc3)nc3ncnn23)cc1 | – | – | · | · | – | ·
Cc1c(Cc2ccccc2)sc(NC(=O)c2ccco2)c1C(N)=O | – | – | – | · | · | 86.0
O=C(O)c1ccccc1-c1ccccc1C(=O)Nc1ccc(-c2nc3cc(Cl)ccc3o2)cc1 | · | – | – | – | 34.9 | –
CCOc1ccccc1Nc1cc2n(c(=O)n1)CCc1cc(OC)c(OC)cc1-2 | · | – | – | – | – | 76.1
Cn1nccc1C(=O)N/N=C/c1ccccc1[N+](=O)[O-] | – | – | – | – | 41 | –
Cc1cccc(C(=O)NC(=S)NNC(=O)COc2c(C)cccc2C)c1 | · | – | – | – | · | 76
O=C(Nc1sc2c(c1C(=O)O)CCC2)c1ccco1 | 123 | – | · | – | – | –
CCOC(=O)C1CCN(C(=O)/C=C/c2ccccc2)CC1 | · | – | – | – | 44.9 | –
SMILES | miR-122 sensor | Dyrk1A ADPGlo | MITF TRPM1 HTS | NSD2 HMT inh | Wnt bcat act | INS-1E GSIS act
C[C@H](CO)N1C[C@H](C)[C@@H](CN(C)Cc2ccc(Cl)c(Cl)c2)Oc2c(NC(=O)C3CC3)cccc2C1=O | 114[16.7 µM] | – | – | · | – | –
CSCC[C@H](NC(=O)[C@@H]1Cc2ccccc2CN1)C(=O)NC[C@H]1CC[C@H](C(=O)O)CC1 | – | – | 92 | – | – | –
Cc1ccc(S(=O)(=O)N[C@H]2CC[C@@H](CCn3cc(-c4cccc(F)c4)nn3)O[C@H]2CO)cc1 | · | · | · | · | · | –
Cc1ccc(NC(=O)c2ccccc2-c2ccccc2C(=O)O)cc1C | – | – | – | · | – | 44.6
Cc1ccc(S(=O)(=O)NN=C2C3CC4CC(C3)CC2C4)cc1 | – | – | – | – | – | –
CCN(c1ccccc1)c1ncnc2c1cnn2-c1ccccc1 | – | – | · | · | – | –
C[C@H](CO)N1C[C@H](C)[C@H](CN(C)C(=O)Nc2ccccc2)OCCCC[C@H](C)Oc2ccc(NS(=O)(=O)c3cn(C)cn3)cc2C1=O | – | · | · | · | · | –
Clc1cccc(Cl)c1CSc1nnc(CN2CCOCC2)n1-c1ccccc1 | 126 | – | – | – | · | ·
CCOC(=O)c1csc(NC(=O)c2ccc(OC)c(OC)c2)n1 | · | · | – | – | – | –
COc1cccc(/C=C/C(=O)OCC(=O)NCC2CCCO2)c1 (stereo not drawn) | – | – | – | – | – | –
COC(=O)N1CCCCC1c1cc(C(=O)NCc2ccc(Cl)c(Cl)c2)no1 (stereo not drawn) | – | · | · | – | – | 73
C[C@H](CO)N1C[C@H](C)[C@H](CN(C)C(=O)CC2CC2)Oc2ncc(C#Cc3cccnc3)cc2C1=O | – | · | · | · | · | –
Cn1c(CCNC(=O)c2ccco2)nc2cc(NC(=O)c3ccco3)ccc21 | – | – | · | – | 39 | ·
Oc1ccc(/C=N/Nc2ncnc3c2ncn3Cc2ccccc2)cc1O | · | – | – | 72 | – | –
CCNC(=O)Nc1ccc2c(c1)C(=O)N(C)[C@H]1CC[C@H](CC(=O)Nc3ccccc3OC)O[C@@H]1CO2 | · | · | · | · | · | –
CNC(=O)C[C@H]1CC[C@H]2[C@H](COc3ccc(NC(=O)c4cccs4)cc3C(=O)N2C)O1 | – | · | · | · | · | –
O=C1C(C=Nc2ccccc2O)=C(O)c2ccccc21 | – | · | – | – | 35.6 | –
CCOc1ccccc1C(=O)OCC(=O)NCc1ccc2c(c1)OCO2 | · | – | – | – | – | 46.7
N/C(=N/O)c1nc(N2CCCC2)nc(N2CCCC2)n1 | · | – | – | – | – | 76
C=CCN1C(=O)c2n[nH]c(COC)c2C1c1ccc(F)cc1 (stereo not drawn) | · | · | · | · | – | 64.8
Cn1c(=O)n(C)c2cc(NS(=O)(=O)c3ccc(C(C)(C)C)cc3)ccc21 | 106.7 | – | – | – | – | –
CCn1cnc2cc(NCc3ccc(Cl)cc3)ccc21 | · | – | – | – | 34 | –
O=C(N/N=C/c1cccc(NC(=O)c2ccc(Cl)cc2)c1)c1ccc(O)cc1 | – | – | – | – | – | –
Cc1sc2nc[nH]c(=O)c2c1-c1ccc(F)cc1 | – | – | – | – | – | –
C[C@H](CO)N1C[C@H](C)[C@@H](CN(C)Cc2ccc(O)cc2)OCc2ccccc2-c2c(n(C)c3ccccc23)C1=O | · | · | · | · | · | –
SMILES | miR-122 sensor | Dyrk1A ADPGlo | MITF TRPM1 HTS | NSD2 HMT inh | Wnt bcat act | INS-1E GSIS act
CC(C)c1ccc(/C=N/NC(=O)C2CCCC2)cc1 | – | · | 140.1 | – | – | –
Cc1ccc(-n2nc3c(n2)/C(=N/O)CC/C3=N\O)cc1 | – | – | – | – | 42.6 | ·
Cc1ccc(NC(=O)Cn2nnc(-c3ccc4c(c3)OCO4)n2)cc1F | – | – | – | – | – | –
Cc1cc(C)c(C#N)c(OCC(=O)c2ccc(Br)cc2)n1 | – | – | – | – | · | –
Cc1cc(C)cc(C(=O)NC(=S)Nc2ccc(-c3cc4ccccc4oc3=O)cc2)c1 | – | – | – | – | – | 42
Cc1cccc(NC(=S)N(C)C)c1C | · | – | – | – | – | –
Cc1ccc(C(=O)NCCN2CCOCC2)cc1 | – | – | – | – | – | –
COc1cc(/C=N/Nc2nc(N3CCCCC3)nc(N3CCCCC3)n2)ccc1OC(=O)c1ccco1 | · | · | · | – | · | ·
